The results in this text go back to PubChem BioAssay (EPA / NIEHS).

Assay [1] can be described thus: ATG_CRE_CIS: Attagene CIS-FACTORIAL HepG2 Assay for human cAMP Responsive Element (CRE) binding protein 3 (AID 2282926). As to conditions: HepG2 CRE cis-reporter, Attagene multiplexed mRNA; actives raise or lower the signal. The gist of the method:
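Endogenous transcription factor activity read via CRE-regulated reporter transcripts in transfected HepG2 cells. After 24 h exposure, RNA was reverse-transcribed, amplified, fluorescently labelled and sized by capillary electrophoresis; gain or loss fitted against DMSO.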

In assay [2] the target is CCAAT/enhancer-binding protein beta (Homo sapiens) (UniProt P17676). Nature of the assay: ATG_C_EBP_CIS: Attagene CIS-FACTORIAL HepG2 Assay for human CCAAT/Enhancer Binding Protein (C/EBP) beta (AID 2282927). As to conditions: HepG2 Attagene cis-factorial transcription factor reporter; actives raise or lower the signal. The gist of the method: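 HepG2, transient MRTU transfection, 24 h treatment. RT-PCR plus CE fluorescence; DMSO negative control, bidirectional fit.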
CCAAT/enhancer-binding protein beta (Homo sapiens), sequence (P17676 whole entry, looked up): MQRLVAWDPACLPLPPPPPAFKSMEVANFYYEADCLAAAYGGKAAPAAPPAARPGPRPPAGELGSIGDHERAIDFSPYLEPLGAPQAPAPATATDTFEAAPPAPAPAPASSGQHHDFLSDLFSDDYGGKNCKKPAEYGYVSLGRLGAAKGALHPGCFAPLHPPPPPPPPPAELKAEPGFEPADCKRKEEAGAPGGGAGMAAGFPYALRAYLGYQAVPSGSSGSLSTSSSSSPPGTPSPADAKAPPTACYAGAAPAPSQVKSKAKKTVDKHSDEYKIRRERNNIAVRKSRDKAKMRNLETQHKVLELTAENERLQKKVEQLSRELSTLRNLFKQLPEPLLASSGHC

Assay [3] is described as follows: ATG_CMV_CIS: Attagene CIS-FACTORIAL HepG2 Assay for human CMV (Internal Marker) (AID 2282928).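 Also: endpoint acts as a background internal control marker rather than a target.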 Particulars: HepG2 CMV promoter reporter, transcription factor profiling; actives raise or lower the signal. A digest of the protocol:
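Reporter transcripts from transfected HepG2 cells are isolated after 24 h of chemical dosing, reverse-transcribed and amplified. Fragments labeled with 6-FAM are cut with HpaI and quantified by capillary electrophoresis; DMSO defines baseline.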

Assay [4] can be described thus: ATG_DR4_LXR_CIS: Attagene CIS-FACTORIAL HepG2 Assay for human Liver X Receptor (LXR), DR4 submotif (AID 2282929). Particulars: HepG2 Attagene DR4 cis-reporter, mRNA transcription; actives raise or lower the signal. A digest of the protocol: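 Transiently transfected HepG2 liver cells; cis-regulated reporters; 24 h dosing. RT-PCR plus CE read-out of reporter mRNA. DMSO baseline, bidirectional curve fitting.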

For assay [5], the target named is Aryl hydrocarbon receptor (Homo sapiens) (UniProt P35869). Put plainly: ATG_Ahr_CIS: Attagene CIS-FACTORIAL HepG2 Assay for human Aryl Hydrocarbon Receptor (Ahr) (AID 2282930). Particulars: HepG2 AhR cis-factorial reporter transcription; actives raise or lower the signal. The gist of the method:
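Endogenous factor activity is tracked through cis-promoter reporter units transfected into HepG2 cells. Transcript levels at 24 h are read by fluorescent RT-PCR and capillary electrophoresis, with activity in either direction scored relative to DMSO.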

Assay [6] can be described thus: ATG_AP_1_CIS: Attagene CIS-FACTORIAL HepG2 Assay for human Activator Protein 1 (AP-1) (AID 2282931). Particulars: HepG2 Attagene cis-factorial AP-1 reporter mRNA; actives raise or lower the signal. The gist of the method:
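We transfected HepG2 cells transiently with a set of cis-regulated reporter transcription units, dosed them for 24 h, and quantified reporter mRNA via RT-PCR and capillary electrophoresis, scoring gain or loss of signal relative to DMSO.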

Assay [7] can be described thus: ATG_AP_2_CIS: Attagene CIS-FACTORIAL HepG2 Assay for human Activator Protein 2 (AP-2) (AID 2282932). Particulars: HepG2 AP-2 cis-reporter, Attagene transcription factor profiling; actives raise or lower the signal. A digest of the protocol:
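Read-out: fluorescent reporter mRNA via RT-PCR and capillary electrophoresis, 24 h post-dose in transiently transfected HepG2. Endogenous factors drive cis-promoter reporters; gain or loss of signal fitted bidirectionally against DMSO.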

Assay [8] in a line: ATG_BRE_CIS: Attagene CIS-FACTORIAL HepG2 Assay for human Bone Morphogenetic Protein (BMP) Response Element (BRE) (AID 2282933). As to conditions: HepG2 BMP response element reporter, Attagene transcription factor profiling; actives raise or lower the signal. A digest of the protocol:
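Transient MRTU transfection of human HepG2 liver cells; 24 h compound treatment; total RNA isolated, reverse-transcribed, PCR-amplified, 6-FAM labelled, HpaI-cut, capillary electrophoresis. DMSO = negative control/baseline, bidirectional fit.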

For assay [9], the target named is Transcription factor E2F1 (Homo sapiens) (UniProt Q01094). Put plainly: ATG_E2F_CIS: Attagene CIS-FACTORIAL HepG2 Assay for human E2F Transcription Factor 1 (AID 2282935). As to conditions: HepG2 Attagene cis-reporter, E2F reporter RNA transcripts; actives raise or lower the signal. The gist of the method:
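Transient MRTU transfection of HepG2; 24 h compound exposure; RNA → oligo(dT) RT → PCR → FAM label → HpaI cut → CE fluorescence. Gain/loss of signal fit against DMSO.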

Assay [10] is described as follows: ATG_E_Box_CIS: Attagene CIS-FACTORIAL HepG2 Assay for human Enhancer Box (E-box) (AID 2282936). Particulars: HepG2 E-box cis-reporter transcription, actives raise or lower the signal. A digest of the protocol:
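Transiently transfected HepG2, endogenous TF-driven reporters, 24 h dosing. Readout: RT-PCR plus capillary electrophoresis of fluorescent reporter fragments. Gain or loss of signal fitted bidirectionally against DMSO baseline.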

A short description of assay [11]: ATG_M_61_CIS: Attagene CIS-FACTORIAL HepG2 Assay for M61 Transcription Factor (Internal Marker) (AID 2282937). As to conditions: HepG2 Attagene CIS-FACTORIAL M61 internal marker reporter; actives raise or lower the signal. The gist of the method:
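Multiplexed reporter mRNA assay, HepG2 human hepatoma cells, 24 h treatment. Signal: FAM-labelled, HpaI-digested RT-PCR fragments by CE. Fit: bidirectional, baseline DMSO.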

Assay [12] can be described thus: ATG_EGR_CIS: Attagene CIS-FACTORIAL HepG2 Assay for human Early Growth Response 1 (EGR1) (AID 2282938). Particulars: HepG2 Attagene CIS-FACTORIAL EGR reporter mRNA; actives raise or lower the signal. The gist of the method: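 Multiplexed cis-reporter system in human hepatoma HepG2 cells, transiently transfected. Cells are dosed for 24 h; reporter transcripts are amplified, fluorescently tagged and sized by capillary electrophoresis, with DMSO as negative control.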

Assay [13] can be described thus: ATG_M_19_CIS: Attagene CIS-FACTORIAL HepG2 Assay for M19 Transcription Factor (Internal Marker) (AID 2282939). As to conditions: HepG2 Attagene CIS-FACTORIAL M19 internal marker reporter; actives raise or lower the signal. The gist of the method:
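Transfect HepG2 with MRTU reporter library → dose chemical, 24 h → isolate total RNA, reverse-transcribe with oligo(dT) → PCR, 6-FAM label, HpaI cut (2 h, 37 C) → capillary electrophoresis. Bidirectional fit vs DMSO.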

Assay [14] is described as follows: ATG_Ets_CIS: Attagene CIS-FACTORIAL HepG2 Assay for human Erythroblast Transformation Specific (ETS) (AID 2282941). Particulars: HepG2 ETS cis-reporter transcription, actives raise or lower the signal. The gist of the method: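 Bidirectional fit versus DMSO of reporter mRNA signal, detected by RT-PCR and capillary electrophoresis in HepG2 cells transiently transfected with cis-element reporters and dosed 24 h.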

For assay [15], the target named is Hepatocyte nuclear factor 3-beta (Homo sapiens) (UniProt Q9Y261). Put plainly: ATG_FoxA2_CIS: Attagene CIS-FACTORIAL HepG2 Assay for human Forkhead box A2 (FOXA2) (AID 2282942). Particulars: HepG2 cis-reporter transcription factor activity, 24 h; actives raise or lower the signal. The gist of the method: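 Multiplexed cis-element reporter assay in transiently transfected HepG2. Twenty-four hours post-dosing, RNA was reverse-transcribed, amplified, FAM-labelled, HpaI-digested and separated by CE. Activity gain or loss relative to DMSO.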
Hepatocyte nuclear factor 3-beta (Homo sapiens), sequence (Q9Y261 whole entry, looked up): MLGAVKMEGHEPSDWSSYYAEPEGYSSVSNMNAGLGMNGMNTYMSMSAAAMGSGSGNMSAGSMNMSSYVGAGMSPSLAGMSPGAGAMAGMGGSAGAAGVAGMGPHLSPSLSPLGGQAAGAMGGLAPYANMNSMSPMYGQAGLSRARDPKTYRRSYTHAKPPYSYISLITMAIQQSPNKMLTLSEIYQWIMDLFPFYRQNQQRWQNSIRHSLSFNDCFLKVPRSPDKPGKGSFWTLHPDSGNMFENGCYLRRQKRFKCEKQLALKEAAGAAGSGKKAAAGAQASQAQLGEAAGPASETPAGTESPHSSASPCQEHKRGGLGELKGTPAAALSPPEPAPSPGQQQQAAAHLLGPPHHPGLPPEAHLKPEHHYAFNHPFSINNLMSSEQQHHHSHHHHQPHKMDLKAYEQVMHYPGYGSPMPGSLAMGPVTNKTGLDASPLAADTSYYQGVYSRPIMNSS

A short description of assay [16]: ATG_FoxO_CIS: Attagene CIS-FACTORIAL HepG2 Assay for human Forkhead box O (FoxO) (AID 2282943). Particulars: HepG2 Attagene cis-reporter, FoxO element, mRNA; actives raise or lower the signal. A digest of the protocol:
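Transfected HepG2 reporter cells exposed to test chemical for 24 h; reporter RNA measured by reverse transcription, PCR and fluorescent capillary electrophoresis; curves fitted for increases and decreases against DMSO.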

A short description of assay [17]: ATG_GATA_CIS: Attagene CIS-FACTORIAL HepG2 Assay for human GATA Binding Protein (AID 2282944). As to conditions: HepG2 GATA cis-element reporter, Attagene multiplex mRNA; actives raise or lower the signal. The gist of the method:
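Transient MRTU transfection, HepG2, 24 h compound exposure. Total RNA → oligo(dT) RT → PCR → 6-FAM primer extension → HpaI cut → CE. Bidirectional fit vs DMSO.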

The nature of assay [18]: ATG_GLI_CIS: Attagene CIS-FACTORIAL HepG2 Assay for human Zinc Finger Protein GLI1 (AID 2282945). As to conditions: HepG2, Attagene cis-factorial reporter mRNA, GLI element; actives raise or lower the signal. The gist of the method:
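Transiently transfected HepG2 cells report endogenous transcription factor activity via cis-element-driven reporter units. After 24 h compound exposure, reporter mRNA was measured by RT-PCR with capillary electrophoresis; bidirectional fitting against DMSO baseline.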

Assay [19] can be described thus: ATG_ERE_CIS: Attagene CIS-FACTORIAL HepG2 Assay for Estrogen Response Element (ERE) (AID 2282940). As to conditions: HepG2 ERE cis-reporter, Attagene RNA transcript; actives raise or lower the signal. The gist of the method:
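Transient MRTU transfection of human HepG2; cis-element promoters; 24 h dosing; total RNA → RT (oligo dT) → PCR → 6-FAM primer extension → HpaI digest → CE fluorescence. Bidirectional fit, DMSO baseline.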

Molecules are shown by their SMILES. The source made the active and inactive calls. The calls were made as follows: active = hit-call score of the fitted dose curve at least 0.9, where 1 is the maximum; inactive = score below 0.9.

Aryl hydrocarbon receptor (Homo sapiens), sequence (P35869 whole entry, looked up): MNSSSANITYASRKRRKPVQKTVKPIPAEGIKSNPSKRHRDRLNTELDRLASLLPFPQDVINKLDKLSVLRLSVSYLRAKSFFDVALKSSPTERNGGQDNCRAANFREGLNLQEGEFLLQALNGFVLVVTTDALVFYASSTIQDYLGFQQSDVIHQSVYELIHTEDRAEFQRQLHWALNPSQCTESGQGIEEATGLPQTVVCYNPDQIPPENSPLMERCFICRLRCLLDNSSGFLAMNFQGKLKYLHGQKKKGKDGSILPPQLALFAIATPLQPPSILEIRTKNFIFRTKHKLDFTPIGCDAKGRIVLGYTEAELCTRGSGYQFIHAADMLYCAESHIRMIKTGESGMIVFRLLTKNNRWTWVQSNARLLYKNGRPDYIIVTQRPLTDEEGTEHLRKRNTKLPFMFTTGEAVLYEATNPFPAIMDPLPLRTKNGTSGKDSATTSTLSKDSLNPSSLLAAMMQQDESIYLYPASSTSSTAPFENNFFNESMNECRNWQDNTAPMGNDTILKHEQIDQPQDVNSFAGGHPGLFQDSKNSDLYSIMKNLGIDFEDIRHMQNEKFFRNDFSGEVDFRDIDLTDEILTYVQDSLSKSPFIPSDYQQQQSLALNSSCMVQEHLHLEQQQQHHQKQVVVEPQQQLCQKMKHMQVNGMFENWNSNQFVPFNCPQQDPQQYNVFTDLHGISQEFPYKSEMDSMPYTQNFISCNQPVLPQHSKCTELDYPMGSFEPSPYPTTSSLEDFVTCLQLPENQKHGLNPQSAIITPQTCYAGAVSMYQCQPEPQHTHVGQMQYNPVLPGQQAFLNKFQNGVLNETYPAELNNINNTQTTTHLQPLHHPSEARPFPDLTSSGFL
Transcription factor E2F1 (Homo sapiens), sequence (Q01094 whole entry, looked up): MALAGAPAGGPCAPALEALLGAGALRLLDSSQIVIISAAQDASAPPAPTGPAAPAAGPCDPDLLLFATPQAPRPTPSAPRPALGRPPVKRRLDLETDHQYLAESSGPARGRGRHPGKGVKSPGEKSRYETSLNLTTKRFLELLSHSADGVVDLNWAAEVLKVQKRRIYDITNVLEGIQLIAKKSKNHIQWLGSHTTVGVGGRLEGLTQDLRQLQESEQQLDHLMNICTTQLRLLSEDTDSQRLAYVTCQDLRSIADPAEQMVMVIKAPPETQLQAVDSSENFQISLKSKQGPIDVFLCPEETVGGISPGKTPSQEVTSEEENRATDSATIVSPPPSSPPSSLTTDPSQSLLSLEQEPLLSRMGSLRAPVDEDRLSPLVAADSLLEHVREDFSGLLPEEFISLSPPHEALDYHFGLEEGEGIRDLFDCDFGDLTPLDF

For orientation: AC50 means the concentration giving half of the maximal activity seen. For `Cc1ccc(O)c(C(C)(C)C)c1`, the compound was classed as inactive in [1], in [2], in assay [3], in assay [5], in assay [7] and in assay [8]. In addition, the outcome in assay [9], in assay [10], in assay [11], in assay [12], in [14] and in assay [15] was inactive. The outcome in [16] and in assay [17] was inactive. The AC50 was 100 µM (active) in assay [4], 100 µM (active) in [6], 148 µM (active) in [13] and 173 µM (active) in [18].

With `CC(=O)O[C@]1(C(C)=O)CC[C@H]2[C@@H]3C[C@H](C)C4=CC(=O)CC[C@]4(C)[C@H]3CC[C@@]21C`, the call in [1], in assay [2], in [3], in assay [4], in [5] and in assay [6] was inactive. Also, the outcome in [7], in assay [8], in assay [9], in [10], in assay [11] and in [12] was inactive. In addition, the outcome in assay [13], in assay [14], in assay [15], in assay [16], in assay [17] and in assay [18] was inactive. The AC50 in assay [19] is 9.49 µM (active).

On to `C=C(C)C(=O)O`, for which the compound was classed as inactive in [1], in [2], in assay [3], in assay [4], in assay [5] and in assay [6]. The outcome in [7], in assay [8], in assay [9], in [10], in assay [11] and in [12] was inactive. Further, the result in assay [13], in [19], in assay [14], in assay [15], in assay [16] and in assay [17] was inactive. Further, in assay [18], the outcome was inactive.

Take `CC1=CCC2C(C1)C2(C)C` (configuration not stated): the outcome in assay [1], in assay [2], in assay [3], in [4], in assay [5] and in assay [6] was inactive. In addition, the compound was called inactive in [7], in assay [8], in assay [9], in assay [10], in [11] and in [12]. Also, the compound was classed as inactive in assay [13], in assay [14], in assay [15], in assay [16] and in assay [18]. Moreover, the AC50 in assay [19] was 82 µM (active).

Take `CC1(C)CCC(C)(C)c2cc(C(=O)Nc3ccc(C(=O)O)cc3)ccc21`: the outcome in assay [1], in assay [2], in assay [3], in [5], in assay [6] and in [8] was inactive. Besides, the result in assay [9], in [10], in assay [11], in assay [13], in assay [19] and in [14] was inactive. Moreover, the outcome in assay [15], in assay [16], in assay [17] and in [18] was inactive. The AC50 in assay [4] was 27.6 µM (active); in [7], 66.6 µM (active); in [12] it was 63 µM (active).

Turning to `Cc1ccc(C(C)C)cc1O`, the compound was called inactive in [1], in assay [2], in assay [3], in [4], in assay [5] and in assay [6]. Moreover, the outcome in assay [7], in [8], in assay [9], in [10], in [11] and in [12] was inactive. Also, the compound was called inactive in assay [13], in assay [14], in [15], in assay [16], in [17] and in assay [18].

Take `CCCC1CCC(=O)O1` (configuration not stated): the result in assay [1], in [2], in [3], in [4], in [6] and in assay [7] was inactive. Moreover, the compound was classed as inactive in [8], in [9], in [10], in [11], in assay [12] and in assay [13]. For the same compound, the call in assay [14], in assay [15], in assay [16], in assay [17] and in [18] was inactive. Moreover, in assay [5], the AC50 was 10.2 µM (active).

Regarding `CCN(CC)c1ccc2c(-c3ccccc3C(=O)O)c3ccc(=[N+](CC)CC)cc-3oc2c1`, the outcome in [1], in [2], in assay [3], in assay [5], in assay [6] and in assay [7] was inactive. Besides, the compound was called inactive in assay [9], in assay [10], in [11], in [13], in assay [19] and in assay [14]. Further, the outcome in [16], in [17] and in assay [18] was inactive. The AC50 in assay [4] was 130 µM (active); in assay [8] it was 158 µM (active); in assay [12], 135 µM (active).
